Data on 13 compounds can be found in PubChem BioAssay (NCI).

Test systems include NCI-H23 lung; NCI-H226 lung; NCI-H322M lung; HOP-62 NSCLC; NCI-H460 lung; HOP-92 NSCLC; NCI-H522 lung; A549/ATCC NSCLC; 786-0 renal; COLO 205 colon.
Assay in all cases: NCI-60 one-dose screen, 48 h (100 = growth as untreated, 0 = no growth, -100 = all killed)
Holding throughout (details): 10 µM unless noted

This is part of a sample that, as a whole, favours compounds with a hit. Of some 83,000 tested, about 20% had one in any assay.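 The test compound was applied at a single concentration to cells in 96-well plates for 48 hours, and percent growth was recorded.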 Unmarked numbers belong to inactive results. Active and inactive are the calls of the source. How the source made its calls: active means growth percent below 10; inactive means the rest.

Consider `S=C(Nc1ccc(OCc2nc3ccccc3[nH]2)cc1)NC1CCCCC1`, for which the growth in the assay on NCI-H23 lung was 101%; with NCI-H226 lung it was 105%; with NCI-H322M lung it was 106%; with HOP-62 NSCLC, 95.1%; with NCI-H460 lung, 125%; in the assay on HOP-92 NSCLC, 109%. Also, the growth in the assay with NCI-H522 lung is 51.7%; with A549/ATCC NSCLC, 105%; in the assay with 786-0 renal, 93%; in the assay on COLO 205 colon, 110%.
Take `COc1ccc(C(=O)/C=C/c2ccc3ccccc3c2)cc1S(N)(=O)=O`: the growth in the assay with NCI-H23 lung is -23.7% (active); in the assay on NCI-H226 lung, 20.1%; in the assay with NCI-H322M lung, 11.3%; with HOP-62 NSCLC it was -30.1% (active); in the assay with NCI-H460 lung it was 2.36% (active); with HOP-92 NSCLC, 24.9%. Further, the growth was -62.9% (active) with NCI-H522 lung, -78.4% (active) in the assay with A549/ATCC NSCLC, -89.2% (active) in the assay with 786-0 renal and -76.3% (active) in the assay with COLO 205 colon.
With `C=C1CC[C@@H]2[C@]3(C)COC(c4cn(-c5ccccc5)nc4-c4ccccc4)O[C@@H]3CC[C@@]2(C)[C@@H]1C/C=C1/C(=O)OC[C@H]1O` (stereo not given in full), the growth with NCI-H23 lung is -84.7% (active); with NCI-H226 lung, -90.4% (active); in the assay with NCI-H322M lung, 29.1%; in the assay with HOP-62 NSCLC, -68.1% (active); in the assay on NCI-H460 lung, -75.9% (active); in the assay on HOP-92 NSCLC it was -88.1% (active). In addition, the growth was -88.1% (active) with NCI-H522 lung, -22.2% (active) in the assay on A549/ATCC NSCLC, -61.3% (active) in the assay on 786-0 renal and -90.9% (active) in the assay with COLO 205 colon.
Regarding `NC(=S)Nc1cccc(NC(N)=S)c1`, the growth in the assay with NCI-H23 lung was 98.5%; in the assay on NCI-H226 lung, 98.1%; in the assay on NCI-H322M lung, 88.3%; with HOP-62 NSCLC, 119%; in the assay on NCI-H460 lung, 110%; in the assay with HOP-92 NSCLC, 105%. The growth in the assay on NCI-H522 lung is 97.2%; with A549/ATCC NSCLC, 93.9%; with 786-0 renal, 108%; with COLO 205 colon, 137%.
As to `C(=C\c1cc(/C=C/c2ccccc2)c2ccccc2n1)/c1ccccc1`, the growth is 82.2% in the assay on NCI-H23 lung; 106% in the assay with NCI-H226 lung; 120% with NCI-H322M lung; 109% in the assay on HOP-62 NSCLC; 102% in the assay on NCI-H460 lung; 84% with HOP-92 NSCLC. Moreover, the growth in the assay on NCI-H522 lung is 93.4%; in the assay on A549/ATCC NSCLC it was 101%; in the assay with 786-0 renal, 80.7%; with COLO 205 colon, 118%.
For the compound `Nc1n[nH]c2cccc(C#Cc3cccc(NC(=O)c4cccc(Cl)c4)c3)c12`, the growth in the assay with NCI-H23 lung is 38.2%; in the assay on NCI-H226 lung it was 45.8%; with NCI-H322M lung it was 49.1%; in the assay on HOP-62 NSCLC, 33.6%; with NCI-H460 lung, 24.7%; with HOP-92 NSCLC, 9.55% (active). For the same compound, the growth in the assay with NCI-H522 lung was 11.4%; with A549/ATCC NSCLC, 24.7%; in the assay on 786-0 renal it was 11.2%; in the assay with COLO 205 colon, 19.2%.
As to `Cc1c(C(=O)NNC(=O)Nc2ccc(Cl)cc2)nnn1-c1ccc(Br)cc1`, the growth was 102% with NCI-H23 lung; 103% with NCI-H226 lung; 90.3% in the assay on NCI-H322M lung; 97.1% with HOP-62 NSCLC; 107% in the assay on NCI-H460 lung; 92.8% in the assay with HOP-92 NSCLC. Further, the growth with NCI-H522 lung was 96.4%; in the assay with A549/ATCC NSCLC, 96.9%; in the assay on 786-0 renal, 96.7%; in the assay with COLO 205 colon, 107%.
Take `O=C(Nc1ccc(C(F)(F)F)cc1)Nc1ccc2oc(=O)ccc2c1`: the growth in the assay on NCI-H23 lung was 3.56% (active); in the assay on NCI-H226 lung, 26.6%; in the assay with NCI-H322M lung it was 41.1%; in the assay on HOP-62 NSCLC, 50.1%; in the assay on NCI-H460 lung it was 15.9%; with HOP-92 NSCLC, -5.11% (active). The growth in the assay with NCI-H522 lung was -10.4% (active); in the assay with A549/ATCC NSCLC, 14.1%; in the assay on 786-0 renal it was 53.8%; in the assay on COLO 205 colon, -26.4% (active).
`CCN1C(=O)N(CC)C2NNC(Sc3c(C(=O)O)c4ccccc4n(C4CCCC4)c3=O)=NC21` (stereo not given): the growth was 36.8% in the assay with NCI-H23 lung; 42% with NCI-H226 lung; 67.3% in the assay with NCI-H322M lung; 44.1% in the assay with HOP-62 NSCLC; 4.22% (active) in the assay on NCI-H460 lung; 73.4% with HOP-92 NSCLC. Also, the growth in the assay on NCI-H522 lung is -23.1% (active); in the assay on A549/ATCC NSCLC it was 28.2%; in the assay with 786-0 renal it was 22.9%; in the assay with COLO 205 colon, -31.1% (active).
In the case of `CCOP(=O)(OCCCl)c1nc(-c2ccc(C)cc2)oc1NCc1ccccc1` (stereo not given), the growth is 75.3% in the assay on NCI-H23 lung; 88% in the assay on NCI-H226 lung; 84.6% in the assay with NCI-H322M lung; 93.9% with HOP-62 NSCLC; 73.2% in the assay with NCI-H460 lung; 75.5% in the assay with HOP-92 NSCLC. For the same compound, the growth in the assay on NCI-H522 lung was 69.1%; with A549/ATCC NSCLC it was 66.5%; in the assay with 786-0 renal, 81.9%; in the assay on COLO 205 colon it was 83.5%.
For the compound `Cc1ccc(-n2c(-c3cc4ccccc4nc3Cl)noc2=O)cc1`, the growth with NCI-H23 lung is 87.7%; in the assay with NCI-H226 lung it was 77.7%; in the assay with NCI-H322M lung it was 92.5%; in the assay with HOP-62 NSCLC it was 65.1%; in the assay on NCI-H460 lung, 90.6%; in the assay on HOP-92 NSCLC it was 70.6%. For the same compound, the growth in the assay on NCI-H522 lung is 62.7%; in the assay on A549/ATCC NSCLC, 85.7%; in the assay with 786-0 renal, 91.3%; in the assay on COLO 205 colon it was 103%.
Regarding `CC(=O)Nc1cccc(Nc2nc(NCc3ccccc3)c3ccccc3n2)c1`, the growth with NCI-H23 lung is -86.3% (active); with NCI-H226 lung it was -84.3% (active); in the assay with NCI-H322M lung, -97.2% (active); in the assay on HOP-62 NSCLC, -90.8% (active); in the assay on NCI-H460 lung it was -79.5% (active); in the assay on HOP-92 NSCLC it was -83.5% (active). Besides, the growth in the assay with NCI-H522 lung is -83.8% (active); with A549/ATCC NSCLC it was -69% (active); in the assay on 786-0 renal, -89.1% (active); in the assay on COLO 205 colon it was -93.9% (active).
With `Nc1cc2ccccc2c(=O)n1NC(=O)c1ccc(I)cc1`, the growth in the assay with NCI-H23 lung was 97.3%; with NCI-H226 lung it was 99.9%; in the assay with NCI-H322M lung, 98.6%; in the assay with HOP-62 NSCLC it was 98.5%; with NCI-H460 lung it was 100%; with HOP-92 NSCLC, 106%. Also, the growth in the assay on NCI-H522 lung is 93.1%; with A549/ATCC NSCLC it was 94.6%; in the assay on 786-0 renal, 99.3%; with COLO 205 colon, 105%.
